We go through 7 compounds from PubChem BioAssay (Tox21).

A short description of test [1]: Nuclear factor erythroid 2-related factor 2/antioxidant responsive element (Nrf2/ARE) small molecule agonists: qHTS cell viability counter screen in human keratinocytes (AID 1919968; active means well fitted curve in the direction sought with a large enough effect in the repeat runs; an effect the other way counts as inactive or inconclusive; further: nearly all actives have a fitted effect of over 55% in size; further: potency means the concentration at half of the fitted maximal effect). The method, boiled down:
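In human HaCaT keratinocytes stably expressing an ARE-driven luciferase, compound exposure lasted 23 h at 37 C under 5% CO2. Viable cells are quantified with a protease-based fluorogenic reagent (CellTiter-Fluor) read 1 h after addition.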
(In general: In qHTS, concentration-response curves come from the screen itself.)

Test [2] can be described thus: Nuclear factor erythroid 2-related factor 2/antioxidant responsive element (Nrf2/ARE) small molecule agonists: luciferase reporter gene qHTS assay in human keratinocytes (AID 1919969; further: nearly all actives have a fitted effect of over 35% in size). (In general: A reporter such as luciferase makes a cellular process visible.)
For test [3], the target named is KiSS-1 receptor (Homo sapiens) (UniProt Q969F8). Nature of the test: Human kisspeptin (KISS1R) small molecule agonists, calcium flux assay in KISS1R-HEK293 cells (AID 1920064; active means well fitted curve in the direction sought with a large enough effect in the repeat runs; an effect the other way counts as inactive or inconclusive). The method, boiled down: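 Concentration-response testing used 15 concentrations in triplicate on human KISS1R-expressing HEK293 cells. Calcium-dependent fluorescence (Ex/Em 480/540) was followed kinetically for 3 min after compound transfer.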
For orientation: Calcium flux is commonly read through the fluorescence of an indicator in the cells.

Test [4] is described as follows: p53 small molecule agonists, cell-based qHTS assay with human liver microsomes (AID 1963577). The method, boiled down: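 In this qHTS, p53 response-element beta-lactamase cells receive test compound together with a microsome/NADPH activating system (0.5 mg/mL final each) and are incubated 16 h at 37 C before LiveBLAzer fluorescence detection.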
Test [5] is described as follows: p53 small molecule agonists, cell-based qHTS assay with rat liver microsomes (AID 1963578). The method, boiled down:
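Agonist mode in p53RE-bla reporter cells, with compounds co-incubated 16 h at 37 C alongside 0.5 mg/mL rat liver microsomes and 0.5 mg/mL NADPH (final), followed by a 2 h LiveBLAzer detection step.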

The nature of test [6]: p53 small molecule agonists, cell-based qHTS assay with human liver microsomes: qHTS cell viability counter screen (AID 1963579). Further: nearly all actives have a fitted effect of over 45% in size. Further: potency means the concentration at half of the fitted maximal effect. The method, boiled down: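 Metabolically activated exposure: compounds, human liver microsomes and NADPH (0.5 mg/mL final apiece) were added to p53RE-bla cells seeded 5 h earlier, left 16 h at 37 C, and then assessed for viability by CellTiter-Glo luminescence.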

A short description of test [7]: p53 small molecule agonists, cell-based qHTS assay with rat liver microsomes: qHTS cell viability counter screen (AID 1963580). Further: nearly all actives have a fitted effect of over 45% in size. The method in brief: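 Counter screen for cytotoxicity under metabolic activation: rat liver microsomes and NADPH, 0.5 mg/mL final each, added with compounds to p53RE-bla HCT-116 cells; 16 h at 37 C, then ATP luminescence read.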
A short description of test [8]: p53 small molecule agonists, cell-based qHTS assay: qHTS cell viability counter screen (AID 1963581). Further: nearly all actives have a fitted effect of over 45% in size. The method, boiled down: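 Luminescence from CellTiter-Glo, reflecting ATP content, serves as the cytotoxicity measure; it is taken after the 2 h reporter substrate step in HCT-116 p53RE-bla cells dosed for 16 h at 37 C.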
A short description of test [9]: p53 small molecule agonists, cell-based qHTS assay (AID 1963582; active means well fitted activation curve with a large enough effect in the signal ratio in the repeat runs, not every such curve was filed as active; the % refers to the signal ratio). The method in brief:
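After plating, p53RE-bla cells sat 5 h in the incubator; compounds or DMSO vehicle were pinned in; a 16 h incubation at 37 C followed; FRET substrate was added and, 2 h later at RT, fluorescence was measured.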

Test [10] has as its target 5-hydroxytryptamine receptor 2A (Homo sapiens) (UniProt P28223). Nature of the test: 5-hydroxytryptamine receptor 2A (HTR2A) small molecule antagonists, cell-based qHTS assay (AID 1963586). Further: nearly all actives have a fitted effect of over 45% in size. Further: potency means the concentration at half of the fitted maximal effect. The method, boiled down: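 CHO cells stably expressing human HTR2A were plated for 18 h at 37 C, then loaded with calcium dye for 1 h. Compounds were preincubated 5 min at room temperature before DOI (4 nM solution) was added. Kinetic fluorescence was read for 3 min.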

Test [11] has the same target. Nature of the test: 5-hydroxytryptamine receptor 2A (HTR2A) small molecule agonists, cell-based qHTS assay (AID 1963587). Further: nearly all actives have a fitted effect of over 30% in size. Further: potency means the concentration at half of the fitted maximal effect. The method, boiled down:
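HTR2A-CHO cells, plated 18 h at 37 C/5% CO2, dye-loaded 1 h at 37 C; compounds in DMSO added by pin tool (agonist mode). Intracellular calcium flux read as kinetic fluorescence on FDSS over 2 min at 1 s intervals.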

For test [12], the target named is Muscarinic acetylcholine receptor M1 (Homo sapiens) (UniProt P11229). Nature of the test: Cholinergic receptor muscarinic 1 (CHRM1) small molecule antagonists, cell-based qHTS assay (AID 1963588). Further: nearly all actives have a fitted effect of over 40% in size. The method in brief: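 Compounds were tested at 15 concentrations in three independent runs. Dye-loaded CHRM1-CHO cells were exposed 5 min at room temperature before stimulation by acetylcholine added at 50nM. Intracellular calcium was read kinetically on FDSS for 3 min.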

Test [13] has the same target. Nature of the test: Cholinergic receptor muscarinic 1 (CHRM1) small molecule agonists, cell-based qHTS assay (AID 1963589). Further: nearly all actives have a fitted effect of over 35% in size. Further: potency means the concentration at half of the fitted maximal effect. The method, boiled down: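 Fluorescent calcium dye reports M1 activation in stably transfected CHO cells. Compounds, 15 concentrations, added after 1 h dye loading at 37 C; kinetic reading at 1 sec intervals.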
Test [14] is described as follows: cAMP Responsive Elements (CRE) small molecule agonists, cell-based qHTS assay (AID 1963590). The method, boiled down: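 Compound exposure lasted 3 h at 37 C/5% CO2 in CRE-bla HEK 293T cells grown in assay medium with 10% dialyzed FBS and 25 mM HEPES. Reporter signal came from LiveBLAzer B/G FRET substrate, 2 h, room temperature.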
The nature of test [15]: cAMP Responsive Elements (CRE) small molecule antagonists, cell-based qHTS assay (AID 1963591; active means well fitted inhibition curve with a large enough effect in the signal ratio in the repeat runs, not every such curve was filed as active; the % refers to the signal ratio). The method, boiled down:
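Stimulation used NKH477 at a final 0.25 uM for 3 h in compound-treated CRE-bla HEK293T cells, seeded 18 h beforehand. Reporter activity was measured with LiveBLAzer B/G FRET substrate after 2 h at room temperature.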

Test [16] has as its target Beta-2 adrenergic receptor (Homo sapiens) (UniProt P07550). Nature of the test: Adrenergic beta2 receptor (ADRB2) small molecule antagonists, cell-based qHTS assay (AID 1963592). Further: series mostly up to about 92 µM; nearly all actives have a fitted effect of over 50% in size. The method, boiled down:
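Assay format: CHO-ADRB2 cells, 18-20hr seeding at 37C/5% CO2, then compound plus 1nM isoproterenol agonist mix for 0.5hr RT. Homogeneous time-resolved fluorescence cAMP detection after 1hr, expressed as 665/615 nm ratio.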

Test [17] has the same target. Nature of the test: Adrenergic beta2 receptor (ADRB2) small molecule agonists, cell-based qHTS assay (AID 1963593).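 Further: CHO cells stably overexpressing human ADRB2.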 The method, boiled down: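 CHO cells stably over-expressing ADRB2 were plated overnight at 37C, then dosed with compounds plus a stimulation mix containing 100uM IBMX and 25uM Ro-20-1724 for 0.5hr at room temperature. cAMP was measured by HTRF competition, 1hr.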

For test [18], the target named is D(2) dopamine receptor (Homo sapiens) (UniProt P14416). Nature of the test: Dopamine D2 receptor (DRD2) small molecule agonists, cell-based qHTS assay (AID 1963594). Further: nearly all actives have a fitted effect of over 35% in size. The method in brief: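 HEK293 cells stably expressing DRD2 were cultured 24 h at 37 C, then given Ro20-1724 (0.1 mM final) and compounds for 10 min at room temperature. NKH477 (200nM) was then added for 30 min. cAMP was read by HTRF.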

Test [19] shares this target. Nature of the test: Dopamine D2 receptor (DRD2) small molecule antagonists, cell-based qHTS assay (AID 1963595; active means well fitted inhibition curve with a large enough effect in the signal ratio in the repeat runs, with a control signal flat; the % refers to the signal ratio; further: potency means the concentration at half of the fitted maximal effect). The method in brief:
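HEK293 cells stably expressing DRD2, preincubated with 0.1 mM Ro20-1724 and compounds 10 min, were stimulated with 200 nM NKH477 plus 12 nM quinpirole for 30 min at room temperature; cAMP measured by HTRF (665/620 nm).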

Test [20] addresses Gonadotropin-releasing hormone receptor (Homo sapiens) (UniProt P30968). Nature of the test: Human gonadotropin-releasing hormone receptor (GnRHR) small molecule agonists, calcium flux assay in GnRHR-HEK293 cells (AID 1920063). Further: nearly all actives have a fitted effect of over 35% in size. The method, boiled down:
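Intracellular calcium rise is the read-out: engineered human GnRHR HEK293 cells, dye-loaded, are exposed to DMSO-dissolved compounds and fluorescence at Ex/Em 480/540 is tracked for 3 min.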

Values joined by “and” are separate entries in the source; they are usually repeats but may differ in a detail not shown here. Equal values may be shown once. Inconclusive results are not listed. Some structures have more than one record in an assay (separate samples or runs), and their calls can disagree. Active and inactive are the calls of the source. Unless noted, the call rests on the fitted dose curve.

KiSS-1 receptor (Homo sapiens), sequence (Q969F8 whole entry, looked up): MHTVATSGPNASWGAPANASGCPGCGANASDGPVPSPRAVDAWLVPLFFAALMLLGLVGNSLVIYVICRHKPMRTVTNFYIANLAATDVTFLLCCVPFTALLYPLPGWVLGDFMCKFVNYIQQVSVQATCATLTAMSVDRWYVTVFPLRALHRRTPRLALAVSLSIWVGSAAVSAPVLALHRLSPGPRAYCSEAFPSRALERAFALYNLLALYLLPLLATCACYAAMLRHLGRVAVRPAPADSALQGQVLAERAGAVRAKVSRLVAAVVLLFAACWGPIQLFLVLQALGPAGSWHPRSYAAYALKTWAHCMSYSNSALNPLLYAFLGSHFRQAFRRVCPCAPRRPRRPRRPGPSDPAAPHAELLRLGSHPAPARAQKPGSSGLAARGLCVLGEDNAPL
5-hydroxytryptamine receptor 2A (Homo sapiens), sequence (P28223 whole entry, looked up): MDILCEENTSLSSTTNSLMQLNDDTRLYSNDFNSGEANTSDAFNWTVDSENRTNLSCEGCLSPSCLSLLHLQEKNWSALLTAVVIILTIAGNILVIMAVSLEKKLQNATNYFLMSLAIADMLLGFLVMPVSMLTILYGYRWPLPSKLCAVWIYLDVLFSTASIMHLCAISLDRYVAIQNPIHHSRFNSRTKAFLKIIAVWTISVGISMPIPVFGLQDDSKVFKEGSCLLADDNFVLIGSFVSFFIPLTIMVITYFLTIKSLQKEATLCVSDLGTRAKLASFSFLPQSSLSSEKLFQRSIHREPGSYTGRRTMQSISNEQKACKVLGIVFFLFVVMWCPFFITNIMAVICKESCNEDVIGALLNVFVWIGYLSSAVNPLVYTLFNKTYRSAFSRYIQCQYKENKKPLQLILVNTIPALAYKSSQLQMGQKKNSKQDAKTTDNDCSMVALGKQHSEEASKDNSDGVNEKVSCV
D(2) dopamine receptor (Homo sapiens), sequence (P14416 whole entry, looked up): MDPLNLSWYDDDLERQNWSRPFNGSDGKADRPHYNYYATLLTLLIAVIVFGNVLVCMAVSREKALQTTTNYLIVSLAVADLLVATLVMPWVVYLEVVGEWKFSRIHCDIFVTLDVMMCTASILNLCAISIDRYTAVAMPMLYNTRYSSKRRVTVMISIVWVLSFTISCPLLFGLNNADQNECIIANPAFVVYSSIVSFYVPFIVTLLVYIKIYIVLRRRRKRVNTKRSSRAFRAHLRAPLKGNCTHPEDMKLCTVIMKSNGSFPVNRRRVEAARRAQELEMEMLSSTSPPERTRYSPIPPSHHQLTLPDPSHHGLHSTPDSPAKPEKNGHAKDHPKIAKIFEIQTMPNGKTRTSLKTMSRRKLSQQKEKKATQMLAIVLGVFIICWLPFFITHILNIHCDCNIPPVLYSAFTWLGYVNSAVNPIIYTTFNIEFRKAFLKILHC
Gonadotropin-releasing hormone receptor (Homo sapiens), sequence (P30968 whole entry, looked up): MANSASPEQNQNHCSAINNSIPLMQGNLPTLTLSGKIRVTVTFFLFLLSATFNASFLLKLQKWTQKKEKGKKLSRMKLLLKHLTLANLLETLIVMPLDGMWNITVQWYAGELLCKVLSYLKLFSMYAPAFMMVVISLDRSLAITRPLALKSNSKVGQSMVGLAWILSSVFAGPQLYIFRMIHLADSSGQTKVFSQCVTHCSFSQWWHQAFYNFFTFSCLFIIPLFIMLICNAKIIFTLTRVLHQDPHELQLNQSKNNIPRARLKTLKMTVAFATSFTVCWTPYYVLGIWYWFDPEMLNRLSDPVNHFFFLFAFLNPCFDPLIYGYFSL
Muscarinic acetylcholine receptor M1 (Homo sapiens), sequence (P11229 whole entry, looked up): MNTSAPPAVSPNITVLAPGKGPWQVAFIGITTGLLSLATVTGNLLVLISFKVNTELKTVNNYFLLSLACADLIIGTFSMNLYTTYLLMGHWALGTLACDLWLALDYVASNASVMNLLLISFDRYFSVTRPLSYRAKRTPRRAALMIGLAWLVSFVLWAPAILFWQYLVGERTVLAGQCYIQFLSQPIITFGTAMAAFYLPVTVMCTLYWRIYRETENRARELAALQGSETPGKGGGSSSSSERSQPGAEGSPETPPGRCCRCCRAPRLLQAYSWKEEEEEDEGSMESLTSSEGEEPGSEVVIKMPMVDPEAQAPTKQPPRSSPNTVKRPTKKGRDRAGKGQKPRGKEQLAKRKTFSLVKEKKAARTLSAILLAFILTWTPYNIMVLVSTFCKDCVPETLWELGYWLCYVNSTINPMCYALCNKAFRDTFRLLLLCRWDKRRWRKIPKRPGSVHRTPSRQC
Beta-2 adrenergic receptor (Homo sapiens), sequence (P07550 whole entry, looked up): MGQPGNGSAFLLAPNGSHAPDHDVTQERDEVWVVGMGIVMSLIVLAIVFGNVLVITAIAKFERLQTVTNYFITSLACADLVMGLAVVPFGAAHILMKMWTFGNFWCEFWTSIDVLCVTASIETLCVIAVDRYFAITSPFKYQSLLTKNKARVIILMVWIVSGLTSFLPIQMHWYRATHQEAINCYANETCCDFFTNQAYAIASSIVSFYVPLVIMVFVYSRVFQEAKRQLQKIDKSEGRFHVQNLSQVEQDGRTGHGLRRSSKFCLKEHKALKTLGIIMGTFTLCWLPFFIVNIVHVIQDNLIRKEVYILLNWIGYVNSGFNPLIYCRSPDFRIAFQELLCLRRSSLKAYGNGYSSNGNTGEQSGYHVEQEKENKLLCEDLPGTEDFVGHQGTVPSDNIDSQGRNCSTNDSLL

`CC1(C)C(=O)N(Cl)C(=O)N1Cl`: the Potency entry in test [1], in test [2], in test [3], in test [4], in test [5] and in test [6] was “inactive” in each case. Moreover, the Potency result in test [7], in test [8], in test [9], in [10], in test [11] and in test [12] was “inactive” throughout. The Potency result in [13], in [14], in test [15], in [16], in [17] and in test [18] was “inactive” throughout. In addition, the Potency result in test [19] was “inactive”.

As for `O=C1c2c(O)cccc2Cc2cccc(O)c21`, the Potency entry in test [1], in test [2], in test [20], in [4], in test [5] and in test [6] was “inactive” in each case. Besides, the Potency result in [7], in test [8], in test [9], in test [10], in test [11] and in test [12] was “inactive” throughout. Besides, the Potency result in [13], in test [14], in [16], in test [17], in [18] and in [19] was “inactive” throughout.

Consider `Brc1nc2ccccc2s1`, for which the Potency result in [1], in test [2], in test [20], in test [4], in test [5] and in test [6] was “inactive” each time. Further, the Potency entry in [7], in [8], in [9], in test [11], in [12] and in test [13] was “inactive” each time. The Potency entry in [14], in test [15], in test [16], in test [17], in test [18] and in [19] was “inactive” in each case.

As for `CC(C)=CCCC(C)CCO` (stereo unspecified), the Potency result in test [1], in [2], in test [3], in [4], in [5] and in test [6] was “inactive” each time. Besides, the Potency result in test [7], in [8], in test [9], in test [10], in test [11] and in test [12] was “inactive” in each case. Further, the Potency result in test [13], in [14], in [15], in test [16], in test [18] and in test [19] was “inactive” in each case.

Turning to `CCCCCCCCCCCCN`, the Potency entry is “inactive and 30.6 µM (active)” in test [1]; “inactive and 40.8 µM (active)” in test [6]; 5.94 µM (active) and inactive in [10]; 24.5 µM (active) and inactive in [11]; “inactive and 24.5 µM (active)” in [13]; “inactive and 43.3 µM (active)” in test [19]. In addition, the Potency result in test [2], in test [3], in [4], in test [5], in [7] and in test [8] was “inactive” in each case. For the same compound, the Potency entry in [9], in [12], in [14], in test [16], in test [17] and in test [18] was “inactive” in each case.

For the compound `CCCCCCCCCCCCCC[N+](C)(C)C`, the Potency is 52.7 µM (active) and 38.5 µM (active) and 2.37 µM (active) in test [1]; 48.9 µM (active) in test [11]; 10.7 µM (active) in test [13]. For the same compound, the Potency result in test [2], in [3], in [4], in [5], in [6] and in [7] was “inactive” throughout. For the same compound, the Potency entry in test [8], in [9], in [16], in test [17], in [18] and in test [19] was “inactive” throughout.

As for `CC1(C)[C@@H]2CC[C@@]1(C)C(=O)C2`, the Potency result in test [1], in [2], in test [3], in test [4], in test [5] and in test [6] was “inactive” each time. Moreover, the Potency result in test [7], in [8], in test [9], in test [14], in [15] and in test [16] was “inactive” each time. The Potency entry in test [17], in [18] and in test [19] was “inactive” in each case.
